Assay results as given in PubChem BioAssay (NCATS).
Values joined by “and” are separate entries in the source; they are usually repeats but may differ in a detail not shown here. Equal values may be shown once. Results filed as inconclusive are left out. Active and inactive are the calls of the source. Calls come from the whole dose curve; as a rule, active = well fitted inhibition curve with a large enough effect; inconclusive = small, poorly fitted or top-dose-only effect; inactive = flat fitted curve, though single readings scatter.

How the values were obtained:
HEK293 = experiment: Cytotoxic Profiling of Annotated Libraries Using Quantitative High-Throughput Screening (AID 1296008); conditions: Five cell lines viability, CellTiter-Glo ATP luminescence, 48-72 h; max response: hits give low values; for max response: % is set by controls: 0 for no effect and ±100 for the full control effect
Outline: (§1)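 Cytotoxicity was measured as CellTiter-Glo ATP luminescence, read after 10 min at room temperature. Compound treatment of the cells lasted 48 or 72 hr at 37 degrees Celsius in a qHTS format.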

HaCat [1] = experiment: as above; conditions: Five cell lines viability, CellTiter-Glo ATP luminescence, 48-72 h; max response: hits give low values
Outline: as §1

KB-3-1 = experiment: as above; conditions: Five cell lines viability, CellTiter-Glo ATP luminescence, 48-72 h; max response: hits give low values
Outline: as §1

MCC-13 = experiment: qHTS assay to identify novel small-molecules to repurpose for Merkel cell carcinoma treatment (AID 1296009); conditions: MCC and control cell lines, CellTiter-Glo viability, 72 h; series mostly up to 46 µM
Outline: (§2)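 After compound transfer in DMSO, plates were kept 72 hr at 37 degree celsius. Luminescent ATP signal from CellTiter-Glo served as viability measure, normalized against DMSO and no-cell controls.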

MCC-26 = experiment: as above; conditions: MCC and control cell lines, CellTiter-Glo viability, 72 h; series mostly up to 46 µM
Outline: as §2

MKL-1 = experiment: as above; conditions: MCC and control cell lines, CellTiter-Glo viability, 72 h; series mostly up to 46 µM
Outline: as §2

MKL-2 = experiment: as above; conditions: MCC and control cell lines, CellTiter-Glo viability, 72 h; series mostly up to 46 µM
Outline: as §2

UISO = experiment: as above; conditions: MCC and control cell lines, CellTiter-Glo viability, 72 h; series mostly up to 46 µM
Outline: as §2

NIH3T3 [2] = experiment: Cytotoxic Profiling of Annotated Libraries Using Quantitative High-Throughput Screening (AID 1296008); conditions: Five cell lines viability, CellTiter-Glo ATP luminescence, 48-72 h; max response: hits give low values; for max response: % is set by controls: 0 for no effect and ±100 for the full control effect
Outline: as §1

NIH3T3 [3] = experiment: qHTS assay to identify novel small-molecules to repurpose for Merkel cell carcinoma treatment (AID 1296009); conditions: MCC and control cell lines, CellTiter-Glo viability, 72 h; at 44.8 µM (top of the series) unless noted
Outline: as §2

PC26 = experiment: qHTS profiling for inhibitors of Plasmodium falciparum proliferation (AID 504749); conditions: P. falciparum in erythrocytes, SYBR Green DNA, 72 h; series mostly up to 28.7 µM
Outline: (§3)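 Three-day growth assay of blood-stage parasites in erythrocytes (0.3% parasitemia, 2.5% hematocrit) at 37 C, 5% CO2, quantified by SYBR Green DNA staining after overnight detergent lysis.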

PC49 = experiment: as above; conditions: P. falciparum in erythrocytes, SYBR Green DNA, 72 h; series mostly up to 28.7 µM
Outline: as §3

SC27B = experiment: as above; conditions: P. falciparum in erythrocytes, SYBR Green DNA, 72 h; series mostly up to 28.7 µM
Outline: as §3

TAB109 = experiment: as above; conditions: P. falciparum in erythrocytes, SYBR Green DNA, 72 h; series mostly up to 28.7 µM
Outline: as §3

TAB113 = experiment: as above; conditions: P. falciparum in erythrocytes, SYBR Green DNA, 72 h; series mostly up to 28.7 µM
Outline: as §3

TAB165 = experiment: as above; conditions: P. falciparum in erythrocytes, SYBR Green DNA, 72 h; series mostly up to 28.7 µM
Outline: as §3

W2 = experiment: as above; conditions: P. falciparum in erythrocytes, SYBR Green DNA, 72 h; series mostly up to 28.7 µM
Outline: as §3

HACAT [4] = experiment: qHTS assay to identify novel small-molecules to repurpose for Merkel cell carcinoma treatment (AID 1296009); conditions: MCC and control cell lines, CellTiter-Glo viability, 72 h; at 44.8 µM (top of the series) unless noted
Outline: as §2
Note: nearly all actives have a fitted effect of over 60% in size.
Potency is the fitted concentration of half-maximal effect.

CCCS(=O)(=O)Nc1ccc(F)c(C(=O)c2c[nH]c3ncc(-c4ccc(Cl)cc4)cc23)c1F
inactive: max response (HEK293) -5.51% | max response (HaCat [1]) -13.3% | max response (KB-3-1) 4.09% | Potency (MCC-13) | Potency (MCC-26) | Potency (MKL-1) | Potency (MKL-2) | Potency (UISO)

OCCC#Cc1nc(-c2ccc(F)cc2)c(-c2ccncc2)n1CCCc1ccccc1
inactive: max response (KB-3-1) 6.14% | outcome (NIH3T3 [2]) | Potency (MCC-13) | Potency (MCC-26) | Potency (MKL-1) | outcome (NIH3T3 [3]) | Potency (UISO)

Nc1nc2c(ncn2COCCO)c(=O)[nH]1
inactive: Potency (PC26) | Potency (PC49) | Potency (SC27B) | Potency (TAB109) | Potency (TAB113) | Potency (TAB165) | Potency (W2)

Cc1oncc1C(=O)Nc1ccc(C(F)(F)F)cc1
inactive: Potency (PC26) | Potency (PC49) | Potency (SC27B) | Potency (TAB109) | Potency (TAB113) | Potency (TAB165)
active: Potency (W2) 3.22 µM

CCOC(=O)N1CCC(=C2c3ccc(Cl)cc3CCc3cccnc32)CC1
inactive: Potency (TAB109) | max response (HaCat [1]) -16.9% and -8.21% | outcome (KB-3-1) | max response (NIH3T3 [2]) -21% and -12% | Potency (MCC-13) | Potency (MCC-26) | Potency (MKL-1) | Potency (MKL-2) | Potency (UISO)
active: Potency (PC26) 12 µM | Potency (PC49) 4.47 µM | Potency (SC27B) 6.31 µM | Potency (TAB165) 2.51 µM | Potency (W2) 8.49 µM | Potency (HEK293) 18.7 µM and 18.8 µM

Cc1cc(-c2ccc(CC(=O)Nc3ccc(-c4cccnc4)cc3)cc2)ccn1
active: Potency (HEK293) 9.35 µM
inactive: outcome (HaCat [1]) | outcome (HACAT [4]) | Potency (MCC-13) | Potency (MCC-26) | Potency (MKL-1)

CC(C)(C)OC(=O)CN(Cc1ccc(Cl)cc1)Cc1ccc([N+](=O)[O-])s1
inactive: outcome (HaCat [1]) | max response (KB-3-1) 0.3% | max response (NIH3T3 [2]) 1.62% | outcome (HACAT [4]) | Potency (MCC-13) | Potency (MCC-26) | Potency (MKL-1) | Potency (UISO)

N#Cc1ccc(C(c2ccc(C#N)cc2)n2cncn2)cc1
inactive: Potency (PC26) | Potency (PC49) | Potency (SC27B) | Potency (TAB109) | Potency (TAB113) | Potency (TAB165) | Potency (W2) | max response (KB-3-1) -0.837% and -6.35% | max response (NIH3T3 [2]) 2.6% | Potency (MCC-13) | Potency (MCC-26) | Potency (MKL-2) | Potency (UISO)

CS(=O)(=O)c1cccc(CNc2nc(Nc3ccc4c(c3)CCC(=O)N4)ncc2C(F)(F)F)c1
inactive: Potency (MCC-13) | Potency (MCC-26) | Potency (MKL-2)
active: Potency (HEK293) 18.4 µM | Potency (HaCat [1]) 14.6 µM | Potency (KB-3-1) 18.7 µM | Potency (NIH3T3 [2]) 8.2 µM

CCn1c(-c2nonc2N)nc2c(C#CC(C)(C)O)ncc(OC[C@H]3CCCNC3)c21
active: Potency (HEK293) 0.0469 µM | Potency (KB-3-1) 9.35 µM
inactive: outcome (HaCat [1]) | outcome (NIH3T3 [2]) | outcome (HACAT [4]) | Potency (MCC-13) | Potency (MCC-26) | Potency (MKL-1) | Potency (MKL-2) | outcome (NIH3T3 [3]) | Potency (UISO)

Cc1ccc(NC(=O)c2cccc(C(C)(C)C#N)c2)cc1Nc1ccc2ncn(C)c(=O)c2c1
inactive: Potency (MCC-26) | Potency (MKL-1) | Potency (MKL-2)
active: Potency (HaCat [1]) 13.2 µM | Potency (NIH3T3 [2]) 16.6 µM

Cc1cccc(-c2[nH]c(C(C)(C)C)nc2-c2ccc3nccnc3c2)n1
inactive: outcome (HaCat [1]) | outcome (HACAT [4]) | Potency (MCC-13)
active: Potency (HEK293) 3.72 µM | Potency (KB-3-1) 14.8 µM | Potency (MKL-1) 2.64 µM | Potency (UISO) 2.96 µM

c1ccc(-c2nn3c(c2-c2ccnc4cc(OCCN5CCOCC5)ccc24)CCC3)nc1
inactive: max response (HaCat [1]) -14.5% | max response (KB-3-1) 6.43% | Potency (MCC-13) | Potency (MCC-26) | Potency (MKL-1) | Potency (MKL-2)
active: Potency (NIH3T3 [2]) 5.26 µM

OC[C@H](Cc1ccccc1)Nc1nc(Oc2ccc3c(c2)CCC3)nc2c1ncn2Cc1ccc(-c2ccccc2)cc1
active: Potency (HEK293) 8.33 µM
inactive: outcome (HaCat [1]) | max response (KB-3-1) -22.3% | max response (NIH3T3 [2]) 1.2% | outcome (HACAT [4]) | Potency (MCC-13) | Potency (MCC-26) | Potency (MKL-1) | Potency (MKL-2)
